In PubChem BioAssay (EPA / NIEHS) one finds outcome and AC50 data, which are given here for 40 molecules.

Molecules are shown by their SMILES. Calls of active or inactive are those of the source. The calls were made as follows: active = hit-call score of the fitted dose curve at least 0.9, where 1 is the maximum; inactive = score below 0.9.

Read-out in the assay: Vascular cell adhesion molecule 1 (VCAM1), VCAM1 (gene 7412)
The experiment in a line: BSK_4H_VCAM1: BioMAP Diversity Plus: 4H Assay for Vascular cell adhesion molecule 1 (VCAM1) Biomarker Activity (AID 2283033). To be noted: primary human endothelial cells (HUVEC); actives raise or lower the signal. Here is the method:
BSK_4H is a cell-based, multiplexed-readout assay that uses umbilical vein endothelium, a human vascular primary cell, with measurements taken at 24 hours after chemical dosing in a 96-well plate.BSK_4H_VCAM1 is an assay component measured in the BSK_4H assay. It measures VCAM-1 antibody related to regulation of gene expression using ELISA technology.Data from the assay component BSK_4H_VCAM1 was analyzed into 1 assay endpoint. This assay endpoint, BSK_4H_VCAM1, was analyzed with bidirectional fitting relative to DMSO as the negative control and baseline of activity. Using a type of binding reporter, gain or loss-of-signal activity can be used to understand changes in the signaling as they relate to the gene VCAM1. Furthermore, this assay endpoint can be referred to as a primary readout, because this assay has produced multiple assay endpoints where this one serves a signaling function. To generalize the intended target to other relatable targets, this assay endpoint is annotated to the cell adhesion molecules intended target family, where the subfamily is Immunoglobulin CAM.
The levels of cell surface (or secreted, indicated by the prefix "s") biomarker endpoints were measured by ELISA. Overt cytotoxicity to cells in confluent adherent cultures (all systems other than the BT system) was assessed by measuring total protein levels using sulforhodamine B (SRB) staining in parallel cultures at the time of biomarker measurements, indicated as SRB endpoints. For proliferation assays for adherent cell types, individual cell types are cultured at sub-confluence and relative cell numbers quantified by SRB staining at time points optimized for each system (48 h: 3C and CASM3C systems; 72 h: BT and HDF3CGF systems; 96 h: SAg system). SRB was performed by staining cells with 0.1% SRB after fixation with 10% TCA and reading wells at 560 nm.Viability and proliferation of PBMC (T cells) was quantified by Alamar Blue reduction for the SAg and BT systems. For PBMC viability (referred to as PBMC Cytotoxicity within the assay endpoint names), cells were plated (75,000/well in a 96-well plate) and then chemical samples added for 1 h before addition of activators, SEB and TSST-1 (20 ng/mL final concentration each). Cells were incubated for 90 h. Then, Alamar Blue (20 uL/well) (Invitrogen, Cat DAL1100) was added for 6 h, and the plates were read with a fluorescence microplate reader at 546/580 nm (excitation/emission). For PBMC proliferation, cells were plated and activated as above but incubated for only 16 h prior to addition of Alamar Blue. Plates were read after 6 h.
As to `Cc1ccc2ncccc2c1`, the outcome was inactive.
Same read-out and setting: the same measure for `Cc1ccc(C(C)C)c(O)c1`: “inactive”; for `COc1ccc2c(c1)c(CC(=O)O)c(C)n2C(=O)c1ccc(Cl)cc1`: “inactive”; for `CCCCCCCCCCO`: “inactive”.
For `O=C(O)CCCCC(=O)O`, the outcome was inactive.
The same measure, in the same setting: the same measure for `CCCCCCC(=O)OCC`: “inactive”; for `Nc1nc(N)c2nc(CNc3ccc(C(=O)N[C@@H](CCC(=O)O)C(=O)O)cc3)cnc2n1`: “inactive”.
On the same count and under the same terms, the same measure for `CC1(C)NC(=O)NC1=O`: “inactive”; for `Cc1ccc(C)c(C)c1`: “inactive”.
The same measure, in the same setting: the same measure for `O=c1[nH]cc(F)c(=O)[nH]1`: “inactive”; for `CC(=O)Oc1ccccc1C(=O)O`: “inactive”.
`CN1CCCC1=O`: the outcome was inactive.
On to `C[C@]12C=CC(=O)C=C1CC[C@@H]1[C@@H]2C(=O)C[C@@]2(C)[C@H]1CC[C@]2(O)C(=O)CO`, for which the result was inactive.
In general, AC50 refers to the concentration giving half of the maximal activity seen. For the molecule `CCc1c(C(=O)NN2CCCCC2)nn(-c2ccc(Cl)cc2Cl)c1-c1ccc(Br)cc1`, the half-maximal activity concentration (AC50) was 9.11 µM (active).
The same measure, in the same setting: to `CC=Cc1ccc(O)c(OC)c1` belongs 7.6 µM (active).
Take `CCCCCCCC=O`: the outcome was inactive.
On to `NC(=O)Cn1c(=O)cc(CCN2CCN(c3nccc4sccc34)CC2)c2ccc(F)cc21`, for which the AC50 was 7.88 µM (active).
In the case of `Cc1cc(NC(=O)C(=O)O)cc(C)c1Oc1ccc(O)c2c1CCC2`, the outcome was inactive.
For `O=C(O)Cc1ccccc1Nc1c(Cl)cccc1Cl`, the result was inactive.
For the molecule `Nc1ccccc1N`, the half-maximal activity concentration (AC50) was 4.07 µM (active).
`CNCc1cc(F)ccc1Oc1ccc(Cl)c(Cl)c1`: the outcome was inactive.
The same measure, in the same setting: the same measure for `CCCCCC(=O)O`: “inactive”; for `Cc1cccc([N+](=O)[O-])c1C`: “inactive”.
Regarding `Cc1oc(-c2ccccc2)nc1CCOc1cccc2c1ccn2CCC(=O)O`, the outcome was inactive.
In the case of `C=CCc1ccc(O)c(OC)c1`, the result was inactive.
On the same count and under the same terms, the same measure for `CC(=O)C(C)=CC1C(C)=CCCC1(C)C` (stereo not given): “inactive”; for `Oc1ccc2c(c1)OC[C@@H](N1CCC(O)(c3ccc(F)cc3)CC1)[C@H]2O`: “inactive”; for `CCCCOC(=O)CCCCCCCCC(=O)OCCCC`: “inactive”.
For `C1CCC(SSC2CCCCC2)CC1`, the concentration at half-maximal activity (AC50) is 20 µM (active).
On to `Cc1cccc(C)c1O`, for which the result was inactive.
Turning to `COCCOCCOC`, the result was inactive.
On the same count and under the same terms, to `Cc1nc(C)nc(N2C[C@@H](C)N(c3ccnc([C@@H](C)O)n3)[C@@H](C)C2)n1` belongs “inactive”; to `Cc1ccccc1Cl`, “inactive”; to `C[Si]1(C)O[Si](C)(C)O[Si](C)(C)O[Si](C)(C)O1`, “inactive”.
In the case of `CCCCCCCCCCCCCO`, the AC50 was 36.1 µM (active).
Regarding `Cc1ccc(N(C)C)cc1`, the outcome was inactive.
As for `O=C(OCCCCCOC(=O)c1ccccc1)c1ccccc1`, the result was inactive.
In the case of `OC[C@@H](O)[C@@H](O)[C@H](O)[C@H](O)CO`, the outcome was inactive.
On the same count and under the same terms, the same measure for `CCOC(=O)C(C)(C)Oc1ccc(Cl)cc1`: “inactive”; for `Cc1c(C(=O)O)c(O)cc2c1C(=O)c1c(O)c([C@@H]3O[C@H](CO)[C@@H](O)[C@H](O)[C@H]3O)c(O)c(O)c1C2=O`: “inactive”.
